Reference: the supplement of paper PMC10849652
About 7,900 targets were measured; listed, in parts, are those with a hit and a random draw of the rest. About 0.6% of all pairs of compound and target were hits.

Key:
Experiment in all cases: log2 fold change, soluble protein after heating vs DMSO (PISA); higher = thermal stabilisation; K562 cells, 10 uM, 30 min; active = over 0.2 and 3.5 SD of the protein, either way, in both replicates (recomputed)
bafetinib = compound: Cc1ccc(NC(=O)c2ccc(CN3CC[C@H](N(C)C)C3)c(C(F)(F)F)c2)cc1Nc1nccc(-c2cncnc2)n1 [bafetinib]
How it was run: (§1)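 Thermal stability values are relative to control samples and come from duplicates. They are expressed as log2 fold changes. For measurement, K562 cells (2×10^6 cells/mL) received 10 μM compound for 30 min, and aliquots were heated for 3 min over 48°C-58°C, pooled, and extracted at 4°C in PBS with 0.5% NP-40. Soluble protein, the supernatant after 21,000xg for 90 min, was quantified by TMTpro 16plex LC-MS/MS with equalised channel sums.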

[1] = compound: Cc1cccc(CC(=O)N2CCc3c2ccc(-c2cn(C)c4ncnc(N)c24)c3F)n1
How it was run: as §1

nilotinib = compound: Cc1cn(-c2cc(NC(=O)c3ccc(C)c(Nc4nccc(-c5cccnc5)n4)c3)cc(C(F)(F)F)c2)cn1 [nilotinib]
How it was run: as §1

[2] = compound: Cc1nc(Nc2n[nH]c3c2CN(C(=O)N[C@H](CN(C)C)c2ccccc2)C3(C)C)c2sccc2n1
How it was run: as §1

dasatinib = compound: Cc1nc(Nc2ncc(C(=O)Nc3c(C)cccc3Cl)s2)cc(N2CCN(CCO)CC2)n1 [dasatinib]
How it was run: as §1

[3] = compound: Cc1ncc(-c2ccnc(Nc3ccc(S(C)(=O)=O)cc3)n2)n1C(C)C
How it was run: as §1

[4] = compound: Cn1cc(-c2ccc3c(c2)CCN3C(=O)Cc2cccc(C(F)(F)F)c2)c2c(N)ncnc21
How it was run: as §1

[5] = compound: Cn1cc(-c2ccc3nnc(C(F)(F)c4ccc5ncccc5c4)n3n2)cn1
How it was run: as §1

tipifarnib = compound: Cn1cncc1[C@@](N)(c1ccc(Cl)cc1)c1ccc2c(c1)c(-c1cccc(Cl)c1)cc(=O)n2C [tipifarnib]
How it was run: as §1

mubritinib = compound: FC(F)(F)c1ccc(/C=C/c2nc(COc3ccc(CCCCn4ccnn4)cc3)co2)cc1 [mubritinib]
How it was run: as §1

[6] = compound: NC(=O)Nc1cc(-c2cccc(F)c2)sc1C(=O)N[C@H]1CCCNC1
How it was run: as §1

[7] = compound: NC(=O)c1cnc(N[C@@H]2CCCC[C@@H]2N)nc1Nc1cccc(-n2nccn2)c1
How it was run: as §1

[8] = compound: NC1(c2ccc(-c3nc4ccn5c(=O)[nH]nc5c4cc3-c3ccccc3)cc2)CCC1
How it was run: as §1

[9] = compound: NCC(=O)Nc1ccc(-n2nc(C(F)(F)F)cc2-c2ccc3c(ccc4ccccc43)c2)cc1
How it was run: as §1

entinostat = compound: Nc1ccccc1NC(=O)c1ccc(CNC(=O)OCc2cccnc2)cc1 [entinostat]
How it was run: as §1

vorinostat = compound: O=C(CCCCCCC(=O)Nc1ccccc1)NO [vorinostat]
How it was run: as §1

citarinostat = compound: O=C(CCCCCCNC(=O)c1cnc(N(c2ccccc2)c2ccccc2Cl)nc1)NO [citarinostat]
How it was run: as §1

silmitasertib = compound: O=C(O)c1ccc2c(c1)nc(Nc1cccc(Cl)c1)c1ccncc12 [silmitasertib]
How it was run: as §1

[10] = compound: O=C1NC(=O)C(c2cnc3ccccn23)=C1c1cn2c3c(cc(F)cc13)CN(C(=O)N1CCCCC1)CC2
How it was run: as §1

[11] = compound: c1cc(OCCN2CCCCC2)cc(-c2n[nH]c3ccc(-c4nnc[nH]4)cc23)c1
How it was run: as §1

Measured: log2 fold change

SLC12A9 (UniProt Q9BXP2)
inactive: bafetinib -0.088 | [1] 0.023 | nilotinib -0.069 | [2] 0.05 | dasatinib 0.057 | [3] -0.066 | [4] 0.008 | [5] -0.006 | tipifarnib 0.025 | mubritinib 0.001 | [6] 0.05 | [7] -0.142 | [9] -0.03 | entinostat 0.021 | vorinostat 0.027 | citarinostat 0.035 | silmitasertib 0.017 | [10] -0.081 | [11] -0.062
active: [8] -0.313

SCLT1 (UniProt Q96NL6)
inactive: bafetinib 0.087 | [1] -0.009 | nilotinib -0.099 | [2] -0.043 | dasatinib -0.052 | [3] 0.041 | [4] 0.191 | mubritinib 0.098 | [6] -0.007 | [8] -0.057 | [9] -0.077 | entinostat -0.023 | vorinostat 0.064 | silmitasertib -0.01

RELA (UniProt Q04206)
UniProt Q04206, sequence (Q04206 whole entry, looked up): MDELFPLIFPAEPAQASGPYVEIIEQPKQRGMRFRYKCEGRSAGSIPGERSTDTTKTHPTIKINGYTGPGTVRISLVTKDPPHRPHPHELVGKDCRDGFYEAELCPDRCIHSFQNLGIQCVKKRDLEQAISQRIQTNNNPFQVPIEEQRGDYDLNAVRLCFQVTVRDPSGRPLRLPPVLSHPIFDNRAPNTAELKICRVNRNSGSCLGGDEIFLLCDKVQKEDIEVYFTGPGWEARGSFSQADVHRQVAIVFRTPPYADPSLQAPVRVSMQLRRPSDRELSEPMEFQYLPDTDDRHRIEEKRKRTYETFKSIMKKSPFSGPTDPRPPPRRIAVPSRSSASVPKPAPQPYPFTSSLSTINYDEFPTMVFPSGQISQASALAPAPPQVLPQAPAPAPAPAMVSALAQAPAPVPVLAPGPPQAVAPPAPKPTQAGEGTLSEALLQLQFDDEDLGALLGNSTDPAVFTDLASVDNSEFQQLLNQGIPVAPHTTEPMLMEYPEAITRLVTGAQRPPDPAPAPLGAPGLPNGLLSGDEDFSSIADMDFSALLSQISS
active: [2] -0.295
inactive: bafetinib -0.04 | [1] 0.006 | nilotinib -0.023 | [3] -0.031 | [4] 0.04 | [5] -0.047 | tipifarnib -0.04 | mubritinib 0.044 | [6] -0.009 | [7] -0.06 | [8] -0.121 | [9] -0.016 | entinostat 0.019 | vorinostat 0.036 | citarinostat 0.079 | silmitasertib -0.029 | [10] -0.017 | [11] -0.002

RTN4IP1 (UniProt Q8WWV3)
UniProt Q8WWV3, sequence (Q8WWV3 whole entry, looked up): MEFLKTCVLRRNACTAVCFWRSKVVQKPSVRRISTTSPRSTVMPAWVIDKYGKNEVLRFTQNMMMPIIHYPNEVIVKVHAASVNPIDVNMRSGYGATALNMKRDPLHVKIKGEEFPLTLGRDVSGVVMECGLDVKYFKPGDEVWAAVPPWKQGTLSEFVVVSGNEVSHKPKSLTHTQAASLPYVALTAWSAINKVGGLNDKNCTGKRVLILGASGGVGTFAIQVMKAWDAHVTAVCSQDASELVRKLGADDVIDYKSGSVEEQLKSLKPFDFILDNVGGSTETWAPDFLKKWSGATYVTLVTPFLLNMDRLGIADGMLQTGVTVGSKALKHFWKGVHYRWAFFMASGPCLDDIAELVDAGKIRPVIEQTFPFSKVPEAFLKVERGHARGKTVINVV
inactive: bafetinib -0.178 | [1] -0.07 | nilotinib 0.171 | [2] -0.194 | dasatinib 0.189 | [3] -0.008 | [4] 0.121 | [5] 0.168 | tipifarnib 0.041 | mubritinib 0.122 | [6] -0.057 | [7] -0.218 | [8] -0.085 | [9] -0.024 | entinostat 0.009 | vorinostat 0.111 | citarinostat 0.316 | silmitasertib 0.069 | [10] 0.079 | [11] -0.198

SEC23IP (UniProt Q9Y6Y8)
UniProt Q9Y6Y8, sequence (Q9Y6Y8 whole entry, looked up): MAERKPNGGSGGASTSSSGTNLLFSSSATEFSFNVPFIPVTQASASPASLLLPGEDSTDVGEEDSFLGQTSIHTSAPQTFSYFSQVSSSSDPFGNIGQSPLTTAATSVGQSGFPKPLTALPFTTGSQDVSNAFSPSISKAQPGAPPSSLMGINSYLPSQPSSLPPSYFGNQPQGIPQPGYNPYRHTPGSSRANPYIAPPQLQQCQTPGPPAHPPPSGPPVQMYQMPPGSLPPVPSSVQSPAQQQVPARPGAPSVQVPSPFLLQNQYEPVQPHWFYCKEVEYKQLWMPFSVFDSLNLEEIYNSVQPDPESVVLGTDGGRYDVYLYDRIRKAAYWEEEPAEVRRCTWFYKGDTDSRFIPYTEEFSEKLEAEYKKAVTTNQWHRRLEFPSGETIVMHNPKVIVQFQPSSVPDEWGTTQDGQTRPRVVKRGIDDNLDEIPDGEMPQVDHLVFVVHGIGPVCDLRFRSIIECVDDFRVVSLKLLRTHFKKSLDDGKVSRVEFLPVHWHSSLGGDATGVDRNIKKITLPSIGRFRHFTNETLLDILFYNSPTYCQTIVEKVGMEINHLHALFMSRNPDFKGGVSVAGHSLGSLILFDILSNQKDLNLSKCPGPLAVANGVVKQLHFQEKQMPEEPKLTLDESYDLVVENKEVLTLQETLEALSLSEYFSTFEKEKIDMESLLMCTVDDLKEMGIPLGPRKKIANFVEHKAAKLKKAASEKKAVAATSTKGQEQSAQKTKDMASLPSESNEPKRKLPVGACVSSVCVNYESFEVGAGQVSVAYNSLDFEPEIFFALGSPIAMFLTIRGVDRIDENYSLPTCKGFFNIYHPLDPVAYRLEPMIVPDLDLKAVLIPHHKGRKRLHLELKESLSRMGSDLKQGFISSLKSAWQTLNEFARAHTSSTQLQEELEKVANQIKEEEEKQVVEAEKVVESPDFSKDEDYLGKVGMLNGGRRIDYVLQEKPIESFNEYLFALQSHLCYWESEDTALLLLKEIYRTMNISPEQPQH
inactive: bafetinib -0.23 | [1] 0.036 | nilotinib -0.017 | [2] -0.061 | dasatinib -0.143 | [3] -0.026 | [4] 0.148 | [5] 0.009 | tipifarnib -0.057 | mubritinib 0.014 | [6] -0.049 | [7] -0.152 | [8] -0.221 | [9] -0.033 | entinostat 0.049 | vorinostat 0.065 | citarinostat 0.055 | silmitasertib -0.03 | [10] -0.058 | [11] -0.063

RNF185 (UniProt Q96GF1)
inactive: bafetinib 0.189 | [1] -0.037 | nilotinib -0.027 | [2] -0.001 | [3] -0.022 | [4] 0.089 | [5] 0.218 | tipifarnib 0.045 | mubritinib 0.057 | [7] -0.022 | [8] -0.072 | [9] -0.139 | vorinostat -0.28 | citarinostat -0.135 | silmitasertib 0.001 | [11] 0.072

RCOR3 isoform 3 (UniProt Q9P2K3)
inactive: bafetinib 0.023 | [1] 0.039 | nilotinib -0.019 | [2] 0.001 | dasatinib -0.09 | [3] -0.022 | [4] -0.056 | [5] 0.006 | tipifarnib -0.119 | mubritinib 0.09 | [6] 0.019 | [7] -0.067 | [8] -0.129 | [9] -0.177 | entinostat 0.1 | vorinostat 0.127 | citarinostat 0.115 | silmitasertib -0.043 | [11] -0.075

SEPTIN5 (UniProt Q99719)
UniProt Q99719, sequence (Q99719 whole entry, looked up): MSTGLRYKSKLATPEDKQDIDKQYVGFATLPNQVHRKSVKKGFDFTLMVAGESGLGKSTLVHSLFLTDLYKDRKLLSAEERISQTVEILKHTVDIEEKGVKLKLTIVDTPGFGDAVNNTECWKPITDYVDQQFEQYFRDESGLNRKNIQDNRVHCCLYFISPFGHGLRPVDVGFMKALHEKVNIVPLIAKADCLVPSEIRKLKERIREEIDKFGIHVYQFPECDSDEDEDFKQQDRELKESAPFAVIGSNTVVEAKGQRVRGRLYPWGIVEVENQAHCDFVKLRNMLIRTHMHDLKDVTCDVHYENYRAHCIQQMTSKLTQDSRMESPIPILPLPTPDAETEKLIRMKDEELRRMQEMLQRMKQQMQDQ
inactive: bafetinib -0.017 | [1] 0.021 | nilotinib -0.011 | [2] 0.002 | dasatinib -0.048 | [3] -0.006 | [4] 0.051 | [5] 0.025 | tipifarnib -0.024 | mubritinib 0.007 | [6] -0.005 | [7] -0.012 | [8] -0.011 | [9] -0.004 | entinostat -0.017 | vorinostat -0.001 | citarinostat 0.059 | silmitasertib -0.038 | [10] -0.013 | [11] -0.021

SAMD4B (UniProt Q5PRF9)
UniProt Q5PRF9, sequence (Q5PRF9 whole entry, looked up): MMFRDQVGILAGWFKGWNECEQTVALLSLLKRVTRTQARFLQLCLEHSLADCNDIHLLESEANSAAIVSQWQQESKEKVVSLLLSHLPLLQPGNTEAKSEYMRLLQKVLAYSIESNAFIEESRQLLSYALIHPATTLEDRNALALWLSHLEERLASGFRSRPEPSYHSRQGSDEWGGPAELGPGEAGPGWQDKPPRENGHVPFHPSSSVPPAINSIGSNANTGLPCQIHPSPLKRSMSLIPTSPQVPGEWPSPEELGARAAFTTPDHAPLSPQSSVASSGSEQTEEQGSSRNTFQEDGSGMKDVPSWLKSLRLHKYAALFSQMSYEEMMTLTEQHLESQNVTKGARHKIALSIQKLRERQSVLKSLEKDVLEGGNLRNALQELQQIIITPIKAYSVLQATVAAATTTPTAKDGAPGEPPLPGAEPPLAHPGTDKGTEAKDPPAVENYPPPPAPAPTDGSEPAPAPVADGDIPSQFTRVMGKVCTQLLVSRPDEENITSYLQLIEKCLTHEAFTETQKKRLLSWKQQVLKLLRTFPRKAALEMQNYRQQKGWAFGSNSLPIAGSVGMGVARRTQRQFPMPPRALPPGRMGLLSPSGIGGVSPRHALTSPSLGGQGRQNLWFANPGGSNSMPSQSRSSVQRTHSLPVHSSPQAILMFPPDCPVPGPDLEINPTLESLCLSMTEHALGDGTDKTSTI
inactive: bafetinib -0.436 | [1] 0.125 | nilotinib -0.167 | [2] -0.312 | dasatinib -0.296 | [3] 0.002 | [4] -0.072 | [5] -0.042 | tipifarnib 0.09 | [6] -0.459 | entinostat 0.133 | vorinostat -0.069 | [10] 0.067

RNF2 (UniProt Q99496)
inactive: bafetinib -0.102 | [1] 0.022 | nilotinib 0.065 | [2] -0.214 | dasatinib -0.106 | [3] 0.061 | [4] -0.005 | tipifarnib -0.026 | mubritinib -0.031 | [6] -0.04 | [7] -0.023 | [8] -0.003 | [9] -0.051 | entinostat 0.102 | vorinostat -0.048 | citarinostat 0.054 | silmitasertib 0.003 | [10] -0.014 | [11] -0.102

SEPTIN5 (UniProt G3XAH0)
inactive: bafetinib -0.038 | [1] -0.013 | nilotinib -0.05 | [2] -0.024 | dasatinib -0.049 | [3] -0.008 | [4] -0.05 | [5] 0.082 | tipifarnib 0.006 | mubritinib -0.011 | [6] 0.008 | [7] 0.004 | [8] -0.142 | [9] 0.016 | entinostat -0.031 | vorinostat 0.16 | silmitasertib -0.023 | [10] -0.028

RPS18 (UniProt P62269)
inactive: bafetinib 0.214 | [1] -0.015 | nilotinib -0.001 | [2] 0.198 | dasatinib 0.069 | [3] -0.054 | [4] -0.088 | [5] -0.001 | tipifarnib 0.031 | mubritinib -0.022 | [6] -0.032 | [7] 0.08 | [8] 0.122 | [9] 0.049 | entinostat -0.083 | vorinostat 0.023 | citarinostat -0.093 | silmitasertib 0 | [10] 0.069 | [11] -0.145

RNF167 (UniProt Q9H6Y7)
inactive: bafetinib -0.049 | [1] -0.012 | nilotinib 0.049 | [2] -0.014 | dasatinib 0.039 | [3] 0.025 | [4] -0.068 | [5] 0.032 | tipifarnib 0.008 | mubritinib 0.001 | [6] 0.015 | [7] -0.062 | [8] -0.278 | [9] -0.03 | entinostat -0.032 | vorinostat 0.014 | silmitasertib 0.095 | [10] -0.028

SAFB2 (UniProt Q14151)
UniProt Q14151, sequence (Q14151 whole entry, looked up): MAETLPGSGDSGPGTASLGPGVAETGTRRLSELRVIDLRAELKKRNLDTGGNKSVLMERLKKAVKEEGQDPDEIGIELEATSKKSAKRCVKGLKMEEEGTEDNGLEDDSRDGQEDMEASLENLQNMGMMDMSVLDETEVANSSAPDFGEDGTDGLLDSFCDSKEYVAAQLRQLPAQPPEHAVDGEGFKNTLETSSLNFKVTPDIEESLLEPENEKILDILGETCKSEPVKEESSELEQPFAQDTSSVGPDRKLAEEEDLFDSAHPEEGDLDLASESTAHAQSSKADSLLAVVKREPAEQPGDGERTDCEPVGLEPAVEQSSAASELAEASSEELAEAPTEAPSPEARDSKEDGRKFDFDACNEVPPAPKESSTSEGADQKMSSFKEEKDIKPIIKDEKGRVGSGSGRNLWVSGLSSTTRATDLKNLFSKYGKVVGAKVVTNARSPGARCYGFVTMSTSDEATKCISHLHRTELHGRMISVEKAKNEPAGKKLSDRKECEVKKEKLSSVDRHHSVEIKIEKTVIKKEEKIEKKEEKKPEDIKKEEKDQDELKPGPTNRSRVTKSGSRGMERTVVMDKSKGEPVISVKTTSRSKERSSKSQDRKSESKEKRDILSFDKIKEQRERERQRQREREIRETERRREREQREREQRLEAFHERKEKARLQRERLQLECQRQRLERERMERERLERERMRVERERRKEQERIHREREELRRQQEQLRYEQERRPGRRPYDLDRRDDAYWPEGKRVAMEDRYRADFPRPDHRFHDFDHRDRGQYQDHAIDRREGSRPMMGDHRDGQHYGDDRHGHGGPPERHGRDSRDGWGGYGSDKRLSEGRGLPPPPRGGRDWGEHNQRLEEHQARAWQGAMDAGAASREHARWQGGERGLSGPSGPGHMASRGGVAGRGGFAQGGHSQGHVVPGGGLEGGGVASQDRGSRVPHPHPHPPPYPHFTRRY
inactive: bafetinib 0.17 | [1] -0.018 | nilotinib -0.016 | [2] 0.117 | dasatinib 0.183 | [3] -0.054 | [4] -0.135 | [5] -0.058 | tipifarnib 0.085 | mubritinib -0.077 | [6] 0.116 | [7] 0.084 | [8] 0.255 | [9] 0.043 | entinostat -0.076 | vorinostat -0.016 | citarinostat -0.098 | silmitasertib 0.119 | [10] 0.084 | [11] -0.038

ROMO1 (UniProt P60602)
UniProt P60602, sequence (P60602 whole entry, looked up): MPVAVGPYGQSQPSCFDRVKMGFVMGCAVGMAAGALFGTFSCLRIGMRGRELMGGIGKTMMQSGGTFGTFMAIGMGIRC
inactive: bafetinib 0.056 | [1] -0.022 | nilotinib -0.001 | [2] 0.027 | dasatinib -0.03 | [3] -0.039 | [4] 0.066 | [5] 0.063 | tipifarnib 0.062 | mubritinib 0.01 | [6] -0.105 | [7] 0.046 | [8] -0.051 | entinostat 0.011 | vorinostat -0.013 | citarinostat 0.072 | silmitasertib 0.032 | [10] 0.062 | [11] -0.042

SLC1A5 (UniProt Q15758)
UniProt Q15758, sequence (Q15758 whole entry, looked up): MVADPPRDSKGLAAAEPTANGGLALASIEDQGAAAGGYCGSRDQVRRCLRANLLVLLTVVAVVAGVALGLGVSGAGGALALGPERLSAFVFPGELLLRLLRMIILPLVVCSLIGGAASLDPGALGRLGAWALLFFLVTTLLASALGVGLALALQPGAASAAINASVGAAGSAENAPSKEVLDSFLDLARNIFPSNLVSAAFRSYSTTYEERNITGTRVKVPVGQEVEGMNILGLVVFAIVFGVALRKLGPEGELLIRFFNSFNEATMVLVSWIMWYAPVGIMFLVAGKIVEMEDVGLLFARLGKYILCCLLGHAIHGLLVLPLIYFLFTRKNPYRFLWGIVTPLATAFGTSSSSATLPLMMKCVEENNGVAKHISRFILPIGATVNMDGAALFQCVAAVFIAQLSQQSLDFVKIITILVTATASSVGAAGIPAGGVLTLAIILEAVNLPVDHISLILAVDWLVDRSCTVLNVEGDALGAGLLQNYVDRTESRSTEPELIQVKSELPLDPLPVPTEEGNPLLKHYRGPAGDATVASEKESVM
inactive: bafetinib 0.041 | [1] 0.004 | nilotinib 0.067 | [2] 0.023 | dasatinib 0.023 | [3] 0.014 | [4] 0.035 | [5] -0.032 | tipifarnib 0.026 | mubritinib 0.052 | [6] -0.057 | [7] 0.117 | [8] 0.155 | [9] 0.03 | entinostat -0.041 | vorinostat -0.039 | citarinostat -0.003 | silmitasertib -0.016 | [10] -0.001 | [11] -0.03

SCYL3 isoform 2 (UniProt Q8IZE3)
inactive: bafetinib -0.056 | [1] -0.017 | nilotinib -0.215 | [2] -0.167 | dasatinib -0.124 | [3] 0.111 | [4] -0.062 | [5] -0.05 | tipifarnib 0.044 | mubritinib 0.032 | [7] 0.001 | [8] -0.185 | [9] -0.055 | vorinostat 0.031 | citarinostat -0.047 | silmitasertib 0.021 | [10] -0.053 | [11] 0.173

RMDN2 isoform 2 (UniProt Q96LZ7)
UniProt Q96LZ7, sequence (Q96LZ7 whole entry, looked up): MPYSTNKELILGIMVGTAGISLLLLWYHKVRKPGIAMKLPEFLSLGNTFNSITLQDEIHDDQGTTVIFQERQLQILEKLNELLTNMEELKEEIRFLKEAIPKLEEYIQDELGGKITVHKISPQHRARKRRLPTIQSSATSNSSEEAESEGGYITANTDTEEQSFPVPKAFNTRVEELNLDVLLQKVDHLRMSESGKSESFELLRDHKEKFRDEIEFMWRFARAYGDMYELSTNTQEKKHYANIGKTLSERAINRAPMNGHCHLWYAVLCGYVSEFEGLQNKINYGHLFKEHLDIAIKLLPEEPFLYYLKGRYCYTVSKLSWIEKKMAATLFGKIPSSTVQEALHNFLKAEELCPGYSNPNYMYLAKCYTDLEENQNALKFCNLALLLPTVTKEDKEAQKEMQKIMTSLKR
inactive: nilotinib -0.556 | [2] 0.661 | [3] -0.115 | [5] -0.104 | mubritinib -0.231 | [8] -0.018 | [9] 0.116 | silmitasertib -0.275
